Assay results published in PubChem BioAssay (Tox21).
Values joined by “and” are separate entries in the source; they are usually repeats but may differ in a detail not shown here. Equal entries are not always repeated. Inconclusive results are not listed. Where a structure was tested more than once in an assay, its records may differ in their call. Active and inactive are the calls of the source. The call rests on the fitted dose curve; in most records, active means well fitted curve in the direction sought with a large enough effect in the repeat runs; inconclusive means weak or mixed curves; inactive means no such curve, though single readings can be large; an effect the other way counts as inactive or inconclusive.

Columns and labels:
[1] = Caspase-3/7 induction in HepG2 cells by small molecules, qHTS cell viability counter screen (AID 1346981); further: nearly all actives have a fitted effect of over 30% in size; further: potency means the concentration at half of the fitted maximal effect
Outline: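 Treatment of HepG2 cells with DMSO-delivered compounds ran 16 hr at 37 C following a 5-hr pre-incubation of 2,000 cells/well. CellTiter-Fluor fluorescence, read after 1 hr, served as the viability measure in a qHTS format.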

[2] = target: Nuclear receptor subfamily 1 group I member 2 (Homo sapiens) (UniProt O75469); assay: Human pregnane X receptor (PXR) small molecule agonists, qHTS assay (AID 1346982); further: nearly all actives have a fitted effect of over 35% in size; further: potency means the concentration at half of the fitted maximal effect
Chain of Nuclear receptor subfamily 1 group I member 2 (Homo sapiens) (O75469 whole entry, looked up): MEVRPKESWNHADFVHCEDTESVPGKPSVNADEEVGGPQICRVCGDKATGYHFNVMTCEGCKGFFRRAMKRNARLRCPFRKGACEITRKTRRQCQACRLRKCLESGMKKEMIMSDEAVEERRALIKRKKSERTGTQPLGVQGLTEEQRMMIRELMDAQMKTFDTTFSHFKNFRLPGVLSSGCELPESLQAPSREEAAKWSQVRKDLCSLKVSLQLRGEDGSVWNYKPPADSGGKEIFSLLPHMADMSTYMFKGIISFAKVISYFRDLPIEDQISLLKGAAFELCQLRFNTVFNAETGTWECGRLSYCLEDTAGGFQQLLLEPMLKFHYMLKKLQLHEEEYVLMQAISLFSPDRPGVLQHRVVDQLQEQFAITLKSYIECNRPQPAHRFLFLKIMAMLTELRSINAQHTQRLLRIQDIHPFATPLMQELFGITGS
Outline: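 Stable HepG2 line reporting PXR-mediated CYP3A4 expression via luciferase. Treatment: 24 hr with compounds in DMSO at 37 C. Detection: ONE-Glo luminescence.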

[3] = target: Cytochrome P450 2C19 (Homo sapiens) (UniProt P33261); assay: Cytochrome P450 Family 2 Subfamily C Member 19 (CYP2C19) small molecule antagonists: luciferase reporter qHTS assay (AID 1671197); further: nearly all actives have a fitted effect of over 65% in size; further: potency means the concentration at half of the fitted maximal effect
Chain of Cytochrome P450 2C19 (Homo sapiens) (P33261 whole entry, looked up): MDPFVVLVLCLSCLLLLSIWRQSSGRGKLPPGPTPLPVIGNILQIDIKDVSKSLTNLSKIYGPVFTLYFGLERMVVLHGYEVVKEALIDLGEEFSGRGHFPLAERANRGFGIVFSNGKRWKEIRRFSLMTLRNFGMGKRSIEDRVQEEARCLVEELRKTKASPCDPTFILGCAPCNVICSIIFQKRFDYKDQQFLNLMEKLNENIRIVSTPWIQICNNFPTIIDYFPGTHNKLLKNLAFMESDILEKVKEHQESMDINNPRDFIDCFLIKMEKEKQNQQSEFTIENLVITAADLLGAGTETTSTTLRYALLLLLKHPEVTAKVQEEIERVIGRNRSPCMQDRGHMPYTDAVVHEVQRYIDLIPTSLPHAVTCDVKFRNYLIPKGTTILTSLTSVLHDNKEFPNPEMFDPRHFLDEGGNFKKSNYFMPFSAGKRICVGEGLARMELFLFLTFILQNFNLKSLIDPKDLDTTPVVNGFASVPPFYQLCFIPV
Outline: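 First, compounds are pinned into enzyme-substrate mix and held 10 min at room temperature. Second, NADPH regeneration solution is added and plates incubate 1 h at 37C. Third, detection reagent is added and luminescence read after 20 min.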

[4] = target: Cytochrome P450 1A2 (Homo sapiens) (UniProt P05177); assay: Cytochrome P450 Family 1 Subfamily A Member 2 (CYP1A2) small molecule antagonists: luciferase reporter qHTS assay (AID 1671199); further: nearly all actives have a fitted effect of over 50% in size; further: potency means the concentration at half of the fitted maximal effect
Chain of Cytochrome P450 1A2 (Homo sapiens) (P05177 whole entry, looked up): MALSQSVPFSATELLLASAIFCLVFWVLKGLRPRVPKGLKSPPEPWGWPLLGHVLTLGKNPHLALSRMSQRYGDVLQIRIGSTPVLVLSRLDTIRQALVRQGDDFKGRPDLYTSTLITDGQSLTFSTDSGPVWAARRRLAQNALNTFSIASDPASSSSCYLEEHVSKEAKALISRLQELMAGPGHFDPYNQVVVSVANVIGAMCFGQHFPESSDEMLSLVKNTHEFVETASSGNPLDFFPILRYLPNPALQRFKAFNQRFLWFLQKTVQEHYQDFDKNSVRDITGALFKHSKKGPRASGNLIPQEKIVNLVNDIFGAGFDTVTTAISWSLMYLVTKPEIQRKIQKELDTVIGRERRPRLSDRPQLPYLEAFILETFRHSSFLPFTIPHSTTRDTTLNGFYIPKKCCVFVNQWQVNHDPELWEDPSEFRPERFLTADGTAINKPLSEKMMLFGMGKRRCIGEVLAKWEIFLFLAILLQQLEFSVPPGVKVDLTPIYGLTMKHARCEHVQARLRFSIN
Outline: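 Read-out is luminescence from luciferin detection reagent (20 min) proportional to CYP1A2 activity; compounds in DMSO preincubated 10 min with enzyme and proluciferin substrate, then NADPH regeneration solution, 1 h, room temperature.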

[5] = target: Voltage-gated inwardly rectifying potassium channel KCNH2 (Homo sapiens) (UniProt Q12809); assay: Human Ether-a-go-go-Related Gene (hERG) channel small molecule antagonists: fluorescence cell-based qHTS assay (AID 1671200);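 further: hERG-expressing U2OS cells given a thallium stimulus after FluxOR II dye loading; series mostly up to about 77 µM; nearly all actives have a fitted effect of over 50% in size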
Chain of Voltage-gated inwardly rectifying potassium channel KCNH2 (Homo sapiens) (Q12809 whole entry, looked up): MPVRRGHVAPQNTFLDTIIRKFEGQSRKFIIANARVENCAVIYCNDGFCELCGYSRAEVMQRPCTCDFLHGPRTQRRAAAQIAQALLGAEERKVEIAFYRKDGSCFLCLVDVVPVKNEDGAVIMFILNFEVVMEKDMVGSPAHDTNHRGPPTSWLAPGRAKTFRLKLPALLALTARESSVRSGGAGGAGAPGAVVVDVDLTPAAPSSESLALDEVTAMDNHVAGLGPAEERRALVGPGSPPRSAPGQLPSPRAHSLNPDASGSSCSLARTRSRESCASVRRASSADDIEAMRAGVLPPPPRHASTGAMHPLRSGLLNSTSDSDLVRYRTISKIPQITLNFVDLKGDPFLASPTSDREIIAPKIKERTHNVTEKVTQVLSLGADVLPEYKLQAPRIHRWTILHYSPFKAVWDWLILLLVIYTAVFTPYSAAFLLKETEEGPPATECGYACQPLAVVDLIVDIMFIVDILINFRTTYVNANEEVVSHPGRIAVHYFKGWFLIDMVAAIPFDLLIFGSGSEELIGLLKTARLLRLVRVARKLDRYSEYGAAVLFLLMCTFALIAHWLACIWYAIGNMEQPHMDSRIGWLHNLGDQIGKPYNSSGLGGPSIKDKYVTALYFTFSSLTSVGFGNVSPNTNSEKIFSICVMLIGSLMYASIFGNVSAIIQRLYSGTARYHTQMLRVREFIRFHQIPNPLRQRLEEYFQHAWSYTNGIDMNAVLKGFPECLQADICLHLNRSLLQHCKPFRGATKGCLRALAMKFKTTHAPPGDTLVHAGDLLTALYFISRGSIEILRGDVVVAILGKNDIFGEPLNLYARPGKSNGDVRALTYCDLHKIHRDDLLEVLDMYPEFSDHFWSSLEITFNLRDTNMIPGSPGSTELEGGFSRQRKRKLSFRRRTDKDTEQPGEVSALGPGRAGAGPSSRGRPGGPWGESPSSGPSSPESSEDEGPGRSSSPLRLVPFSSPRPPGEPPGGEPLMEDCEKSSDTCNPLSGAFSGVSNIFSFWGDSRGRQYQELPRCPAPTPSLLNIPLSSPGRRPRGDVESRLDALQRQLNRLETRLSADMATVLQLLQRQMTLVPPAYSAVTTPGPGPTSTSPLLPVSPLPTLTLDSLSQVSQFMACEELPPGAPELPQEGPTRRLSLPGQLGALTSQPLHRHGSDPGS
Outline: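 Read-out: thallium influx as a surrogate for potassium, tracked as fluorescence (480 nm ex/540 nm em) every second for 2 min after Stimulus Buffer addition in dye-loaded hERG-U2OS cells.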

[6] = target: Cytochrome P450 2D6 (Homo sapiens) (UniProt P10635); assay: Cytochrome P450 Family 2 Subfamily D Member 6 (CYP2D6) small molecule antagonists: luciferase reporter qHTS assay (AID 1671196); further: nearly all actives have a fitted effect of over 50% in size; further: potency means the concentration at half of the fitted maximal effect
Chain of Cytochrome P450 2D6 (Homo sapiens) (P10635 whole entry, looked up): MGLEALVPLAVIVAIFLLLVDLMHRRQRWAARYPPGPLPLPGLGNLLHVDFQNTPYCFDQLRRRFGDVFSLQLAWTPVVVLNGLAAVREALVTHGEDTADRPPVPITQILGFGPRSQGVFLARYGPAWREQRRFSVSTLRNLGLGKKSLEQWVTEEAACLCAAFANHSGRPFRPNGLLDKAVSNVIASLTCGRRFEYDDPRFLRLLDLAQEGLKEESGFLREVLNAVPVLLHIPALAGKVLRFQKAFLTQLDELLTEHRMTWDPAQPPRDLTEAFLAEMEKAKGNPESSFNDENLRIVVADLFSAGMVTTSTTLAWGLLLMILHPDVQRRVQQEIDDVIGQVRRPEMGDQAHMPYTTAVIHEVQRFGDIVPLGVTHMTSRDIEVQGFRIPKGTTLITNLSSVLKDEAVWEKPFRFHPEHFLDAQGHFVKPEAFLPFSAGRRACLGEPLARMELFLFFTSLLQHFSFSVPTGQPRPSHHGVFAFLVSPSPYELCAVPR
Outline: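 Chemicals tested for interference with CYP2D6 activity; proluciferin substrate, NADPH regeneration, 1 h at room temperature, luminescent detection.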

[7] = target: Cytochrome P450 2C9 (Homo sapiens) (UniProt P11712); assay: Cytochrome P450 Family 2 Subfamily C Member 9 (CYP2C9) small molecule antagonists: luciferase reporter qHTS assay (AID 1671198); further: nearly all actives have a fitted effect of over 50% in size; further: potency means the concentration at half of the fitted maximal effect
Chain of Cytochrome P450 2C9 (Homo sapiens) (P11712 whole entry, looked up): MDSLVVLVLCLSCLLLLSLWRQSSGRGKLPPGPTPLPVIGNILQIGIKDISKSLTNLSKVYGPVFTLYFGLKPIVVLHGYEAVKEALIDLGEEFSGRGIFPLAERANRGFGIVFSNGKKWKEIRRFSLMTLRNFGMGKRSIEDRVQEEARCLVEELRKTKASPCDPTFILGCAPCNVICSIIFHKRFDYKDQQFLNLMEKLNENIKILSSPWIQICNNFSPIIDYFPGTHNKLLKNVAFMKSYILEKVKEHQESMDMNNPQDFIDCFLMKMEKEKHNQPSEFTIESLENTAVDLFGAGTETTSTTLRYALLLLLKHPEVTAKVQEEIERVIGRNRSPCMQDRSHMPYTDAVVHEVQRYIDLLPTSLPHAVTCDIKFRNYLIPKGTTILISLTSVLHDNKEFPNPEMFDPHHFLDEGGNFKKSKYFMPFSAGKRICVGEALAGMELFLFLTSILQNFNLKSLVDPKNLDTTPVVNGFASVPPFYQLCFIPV
Outline: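 P450-Glo proluciferin substrate with CYP2C9 enzyme; 10 min RT preincubation, then NADPH regeneration 1 h at 37C; luciferin detection reagent 20 min RT, luminescence in relative luminescence units.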

[8] = target: Cytochrome P450 3A4 (Homo sapiens) (UniProt P08684); assay: Cytochrome P450 Family 3 Subfamily A Member 4 (CYP3A4) small molecule antagonists: luciferase reporter qHTS assay (AID 1671201)
Chain of Cytochrome P450 3A4 (Homo sapiens) (P08684 whole entry, looked up): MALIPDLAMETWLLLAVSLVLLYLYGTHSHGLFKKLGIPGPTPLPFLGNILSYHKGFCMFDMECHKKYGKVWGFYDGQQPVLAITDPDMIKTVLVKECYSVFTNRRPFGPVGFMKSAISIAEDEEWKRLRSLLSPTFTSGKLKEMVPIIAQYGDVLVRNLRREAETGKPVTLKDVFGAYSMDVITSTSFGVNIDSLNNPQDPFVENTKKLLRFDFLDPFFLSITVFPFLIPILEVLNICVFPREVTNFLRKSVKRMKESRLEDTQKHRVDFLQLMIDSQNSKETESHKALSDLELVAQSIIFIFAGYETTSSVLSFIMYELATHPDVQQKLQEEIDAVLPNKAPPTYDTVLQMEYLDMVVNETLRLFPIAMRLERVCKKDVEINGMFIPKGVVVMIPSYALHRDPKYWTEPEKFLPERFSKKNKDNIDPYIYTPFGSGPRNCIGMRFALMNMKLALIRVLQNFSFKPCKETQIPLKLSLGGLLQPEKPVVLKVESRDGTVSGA
Outline: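 Luminescent readout (RLU) proportional to CYP3A4 activity, from luciferin generated off a proluciferin substrate. Enzyme–substrate mix plus compound 10 min at room temp, NADPH regeneration 1 h, detection reagent 20 min.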

Measured: Potency

c1c[nH]cn1
active: [3] 84.4 µM
inactive: [1] | [2] | [4] | [5]

O=[N+]([O-])c1ccc(/C=C/c2ccc([N+](=O)[O-])cc2S(=O)(=O)O)c(S(=O)(=O)O)c1
active: [7] 31.7 µM and 39.9 µM
not listed: [1]
inactive: all other assays above

O=C(O)c1cc(=O)c2c(OCC(O)COc3cccc4oc(C(=O)O)cc(=O)c34)cccc2o1
not listed: [7]
inactive: all other assays above

CC(=O)CC(=O)Nc1ccccc1
active: [3] 70.9 µM | [4] 35.5 µM and 39.9 µM
not listed: [7]
inactive: all other assays above

COc1cc(Cc2cnc(N)nc2N)cc(OC)c1OC
inactive: [1] | [6] | [3] | [5]
35.5 µM (active) and inactive: [4]

CC1=CC(=O)NS(=O)(=O)O1
inactive: [1] | [5]

CCCCCCCCC/C=C/CC1CC(=O)OC1=O (stereo not drawn)
inactive and 39.9 µM (active): [6]
active: [7] 80 µM and 39.9 µM
not listed: [3]
inactive: all other assays above

CC1=C(C)S(=O)(=O)CCS1(=O)=O
69.7 µM (active) and inactive: [3]
not listed: [1] | [7]
inactive: all other assays above

Cc1cc(C)c(C)cc1C
not listed: [7]
inactive: all other assays above

CCCSc1ccc2nc(NC(=O)OC)[nH]c2c1
inactive: [1] | [6] | [3] | [5]
active: [4] 5.64 µM and 5.75 µM

COCCCOc1ccnc(CS(=O)c2nc3ccccc3[nH]2)c1C (stereo not drawn)
inactive: [1] | [5]

CCCCCCOCCO
not listed: [7]
inactive: all other assays above

CCCCCC1=CCCC1=O
62.4 µM (active) and inactive: [2]
20.4 µM (active) and inactive: [3]
not listed: [7]
inactive: all other assays above

NNc1nncc2ccccc12
inactive: [1] | [5]

O=S1(=O)CC=CC1
52.6 µM (active) and inactive: [2]
not listed: [7]
inactive: all other assays above

CCc1cccc(C)c1N
59.2 µM (active) and inactive: [2]
active: [3] 68.8 µM and 71 µM | [4] 39.9 µM
not listed: [7]
inactive: all other assays above

OCc1cccnc1
inactive: [1] | [5]

C[C@H]1C[C@@H]2[C@H]([C@@H](O)C[C@@]3(C)[C@H]2CC[C@]3(O)C(=O)CO)[C@@]2(C)C=CC(=O)C=C12
inactive: [1] | [4] | [5]

CCc1ccc(CCOc2ccc(CC3SC(=O)NC3=O)cc2)nc1 (stereo not drawn)
active: [7] 31.7 µM and 30.9 µM
not listed: [2] | [8]
inactive: all other assays above

N[C@@H](Cc1cc(I)c(Oc2cc(I)c(O)c(I)c2)c(I)c1)C(=O)O
inactive: [1] | [6] | [3] | [5] | [8]

c1ccc2scnc2c1
not listed: [4] | [7]
inactive: all other assays above

O=C1CCC(N2C(=O)c3ccccc3C2=O)C(=O)N1 (stereo not drawn)
not listed: [6]
inactive: all other assays above

CC[C@H](C)C(=O)O[C@H]1C[C@@H](C)C=C2C=C[C@H](C)[C@H](CC[C@@H]3C[C@@H](O)CC(=O)O3)[C@H]21
24.7 µM (active) and inactive: [2]
69.6 µM (active) and inactive: [1]
inactive: [4]
36.1 µM (active) and inactive: [6]
